The nature of experiment [1]: antimalarial activity against Dd2 strain (AID 2302;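 active = growth inhibition above 50% at the single 2 µM test dose, taken to imply half-maximal potency below 2 µM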;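 note: 0% = DMSO untreated growth and 100% = chloroquine plus artemisinin killed control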). The conditions noted are these: P. falciparum Dd2 in RBCs, LDH growth readout, 72 h; at 2 µM; active compounds read high.
Experiment [2] in a line: HepG2 cytotoxicity, primary screen, cytotoxicity control for P. falciparum antimalarial project, cell-based, ATP luminescence (AID 2303;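 active = inhibition above 50%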;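 note: 0% = DMSO wells and 100% = digitonin-killed cells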). Conditions: HepG2 viability, 24-48 h, at 10 µM, active compounds read high.
Experiment [3] deals with L-lactate dehydrogenase (Plasmodium falciparum (isolate CDC / Honduras)) (UniProt Q27743). As to the kind of experiment: PfLDH activity inhibition – cell lysate, 3D7 strain, counter-screen for P. falciparum growth inhibition project (AID 2304).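 Note: 0% = vehicle and 100% = reference inhibitor.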 The conditions noted are these: P. falciparum 3D7 crude extract, LDH APAD/NBT absorbance; at 2 µM; active compounds read high. (The purpose of a counterscreen is to sort out artefacts and off-target activity.)

Experiment [4] can be described thus: inhibition of 3D7 malaria parasite growth – strain 3D7 (AID 2306).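 Note: 0% = DMSO wells and 100% = chloroquine plus artemisinin control wells.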 Conditions: P. falciparum 3D7 erythrocytic growth, LDH absorbance, 72 h; at 2 µM; active compounds read high.
The target of experiment [5] is Calcium-dependent protein kinase 1 (Plasmodium falciparum (isolate 3D7)) (UniProt P62344). As to the kind of experiment: PfCDPK1 kinase inhibitors, biochemical, TCAMS library (AID 1159585; cut-off not given, nearly all actives have IC50 up to about 0.98 µM;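 note: inhibitors leave more ATP so luminescence rises with inhibition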). Conditions: recombinant PfCDPK1, Kinase-Glo ATP depletion luminescence.
The target in experiment [6] is Plasmodium falciparum protein kinase 6 (PK6, PF3D7_1337100) (UniProt Q8IDW1). As to the kind of experiment: PfPK6 kinase inhibitors, biochemical, TCAMS library (AID 1159586). The conditions noted are these: recombinant PfPK6, Kinase-Glo ATP depletion luminescence.
Experiment [7] deals with Protein kinase 7 (PK7), Plasmodium falciparum 3D7 (PF3D7_0213400) (UniProt Q7YTF7). As to the kind of experiment: inhibition of Plasmodium PK7 catalytic activity – biochemical, TCAMS antimalarial set, Kinase-Glo luminescence (AID 1159587). Conditions: recombinant PfPK7, Kinase-Glo ATP depletion luminescence. In general terms: Kinase-Glo reads ATP consumption through a luciferase reaction.

Experiment [8] addresses Calcium-dependent protein kinase 4 (Plasmodium falciparum (isolate 3D7)) (UniProt Q8IBS5). As to the kind of experiment: PfCDPK4 kinase inhibitors, biochemical, TCAMS library (AID 1159588; cut-off not given, nearly all actives have IC50 up to about 0.91 µM). Conditions: recombinant PfCDPK4, Kinase-Glo ATP depletion luminescence.

Unmarked numbers belong to inactive results. For some of these results: Entries with a potency or affinity are not part of this list. Activity calls are given as the source filed them. Unless noted, the rule behind the calls is not given here.

In general, inhibition refers to the drop in the measured response relative to a control, in per cent.

Chain of Calcium-dependent protein kinase 4 (Plasmodium falciparum (isolate 3D7)) (Q8IBS5 whole entry, looked up): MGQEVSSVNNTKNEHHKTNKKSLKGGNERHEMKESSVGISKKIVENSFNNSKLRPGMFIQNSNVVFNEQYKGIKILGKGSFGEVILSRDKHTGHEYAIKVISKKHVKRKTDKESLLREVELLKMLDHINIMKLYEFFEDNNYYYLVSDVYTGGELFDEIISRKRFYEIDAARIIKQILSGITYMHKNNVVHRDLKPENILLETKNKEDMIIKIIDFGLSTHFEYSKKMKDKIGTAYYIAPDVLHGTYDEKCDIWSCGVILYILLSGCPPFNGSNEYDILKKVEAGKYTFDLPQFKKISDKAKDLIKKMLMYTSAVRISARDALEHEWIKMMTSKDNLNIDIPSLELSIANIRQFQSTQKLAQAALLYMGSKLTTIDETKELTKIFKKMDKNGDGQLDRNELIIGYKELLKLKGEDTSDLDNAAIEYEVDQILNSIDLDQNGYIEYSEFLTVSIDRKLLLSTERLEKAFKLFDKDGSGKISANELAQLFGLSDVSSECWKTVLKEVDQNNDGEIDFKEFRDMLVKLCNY
Chain of L-lactate dehydrogenase (Plasmodium falciparum (isolate CDC / Honduras)) (Q27743 whole entry, looked up): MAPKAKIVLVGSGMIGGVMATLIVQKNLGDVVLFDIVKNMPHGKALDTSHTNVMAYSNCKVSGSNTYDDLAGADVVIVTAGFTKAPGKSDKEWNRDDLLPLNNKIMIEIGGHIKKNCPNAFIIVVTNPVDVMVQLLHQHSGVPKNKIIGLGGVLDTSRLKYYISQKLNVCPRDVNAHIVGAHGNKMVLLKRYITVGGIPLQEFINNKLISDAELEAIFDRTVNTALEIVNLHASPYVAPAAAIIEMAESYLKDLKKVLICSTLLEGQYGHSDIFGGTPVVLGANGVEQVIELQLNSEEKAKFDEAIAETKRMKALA
Chain of Protein kinase 7 (PK7), Plasmodium falciparum 3D7 (PF3D7_0213400) (Q7YTF7 1-343): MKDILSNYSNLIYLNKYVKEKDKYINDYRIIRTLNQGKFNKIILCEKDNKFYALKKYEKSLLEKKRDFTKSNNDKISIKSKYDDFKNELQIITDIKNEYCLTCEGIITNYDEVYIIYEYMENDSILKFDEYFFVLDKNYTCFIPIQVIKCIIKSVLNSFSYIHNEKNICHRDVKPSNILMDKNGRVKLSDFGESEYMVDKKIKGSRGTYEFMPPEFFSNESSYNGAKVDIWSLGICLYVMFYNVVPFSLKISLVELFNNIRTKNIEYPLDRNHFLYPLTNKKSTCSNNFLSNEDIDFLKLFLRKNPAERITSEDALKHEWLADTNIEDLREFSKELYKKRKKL
Chain of Calcium-dependent protein kinase 1 (Plasmodium falciparum (isolate 3D7)) (P62344 whole entry, looked up): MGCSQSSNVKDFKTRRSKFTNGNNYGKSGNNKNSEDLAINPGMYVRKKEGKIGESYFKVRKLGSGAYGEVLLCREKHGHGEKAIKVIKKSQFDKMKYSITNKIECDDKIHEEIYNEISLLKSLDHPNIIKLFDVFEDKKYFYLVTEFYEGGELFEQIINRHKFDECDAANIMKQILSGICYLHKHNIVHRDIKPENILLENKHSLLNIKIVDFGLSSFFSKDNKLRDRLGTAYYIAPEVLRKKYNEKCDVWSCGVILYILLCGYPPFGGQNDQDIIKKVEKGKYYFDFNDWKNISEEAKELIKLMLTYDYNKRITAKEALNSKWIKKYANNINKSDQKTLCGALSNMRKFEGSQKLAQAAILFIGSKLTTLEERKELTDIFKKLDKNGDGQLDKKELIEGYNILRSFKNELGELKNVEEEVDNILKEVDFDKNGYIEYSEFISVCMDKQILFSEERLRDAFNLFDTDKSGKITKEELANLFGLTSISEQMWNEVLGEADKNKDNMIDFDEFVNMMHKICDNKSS
Chain of Plasmodium falciparum protein kinase 6 (PK6, PF3D7_1337100) (Q8IDW1 1-305): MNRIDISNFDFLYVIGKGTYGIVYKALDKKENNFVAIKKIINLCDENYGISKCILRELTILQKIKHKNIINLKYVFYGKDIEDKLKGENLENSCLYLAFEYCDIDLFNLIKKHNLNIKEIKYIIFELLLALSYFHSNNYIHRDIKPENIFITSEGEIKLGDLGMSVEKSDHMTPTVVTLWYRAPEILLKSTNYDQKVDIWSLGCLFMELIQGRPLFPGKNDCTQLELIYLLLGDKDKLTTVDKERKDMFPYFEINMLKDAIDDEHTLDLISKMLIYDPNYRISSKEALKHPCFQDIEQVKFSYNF

Consider `Cc1ccccc1C1CCN(C2CCC(NC(=O)c3cc4cc(Cl)ccc4o3)CC2)CC1` (stereo not given), for which the results for the growth inhibition in experiment [1] and in experiment [4] were 30% and 89% (active), respectively. The inhibition in experiment [2] was 22%; in experiment [3] it was -2%. Also, the result in experiment [5], in experiment [6], in experiment [7] and in experiment [8] was inactive.

Regarding `CC1(C)N=C(N)N=C(N)N1OCCOc1cccc(C(F)(F)F)c1`, the results for the growth inhibition in experiment [1] and in experiment [4] were 97% (active) and 93% (active), respectively. Further, the figures for the inhibition in experiment [2] and in experiment [3] were 67% (active) and -2%, respectively. Moreover, the outcome in experiment [5], in experiment [6], in experiment [7] and in experiment [8] was inactive.

Consider `CCOc1ccc2c(NN=Cc3cccc(OC)c3OC)cc(C)nc2c1`, for which the growth inhibition in experiment [1] is 85% (active); in experiment [4] it was 102% (active). Also, the inhibition was 4% in experiment [2] and 3% in experiment [3]. For the same molecule, the result in experiment [5], in experiment [6], in experiment [7] and in experiment [8] was inactive.

In the case of `O=C(COc1ccccc1)Nn1cnc2ccccc21`, the growth inhibition in experiment [1] was -3%; in experiment [4] it was 91% (active). The figures for the inhibition in experiment [2] and in experiment [3] were 2% and 3%, respectively. Besides, the result in experiment [5], in experiment [6], in experiment [7] and in experiment [8] was inactive.

Consider `CCC(NCc1ccc(-c2cncc(C(=O)NCC(C)C)c2)cc1)c1ccccc1` (stereo not given), for which the growth inhibition in experiment [1] was 8%; in experiment [4] it was 86% (active). For the same molecule, the inhibition in experiment [2] was 14%; in experiment [3], 2%. The result in experiment [5], in experiment [6], in experiment [7] and in experiment [8] was inactive.

For the molecule `COc1cc2nc(N(C)Cc3cccc(I)c3)nc(N)c2cc1OC`, the growth inhibition in experiment [1] is 88% (active); in experiment [4] it was 101% (active). Also, the inhibition in experiment [2] was 7%; in experiment [3], 1%. Besides, the result in experiment [5], in experiment [6], in experiment [7] and in experiment [8] was inactive.

With `CC1CN(Cc2cccc(F)c2)CCN1c1ccc(NC(=O)c2ccc(F)cc2)cc1` (stereo not given), the growth inhibition in experiment [1] is 92% (active); in experiment [4], 96% (active). The inhibition in experiment [2] and in experiment [3] was -2% in each case. The result in experiment [5], in experiment [6], in experiment [7] and in experiment [8] was inactive.

With `CCC(NC(=O)c1ccccc1NC(=O)c1ccc(C)cc1)C(=O)OC` (stereo not given), the results for the growth inhibition in experiment [1] and in experiment [4] were 86% (active) and 95% (active), respectively. In addition, the inhibition in experiment [2] was -4%; in experiment [3] it was 3%. For the same molecule, the outcome in experiment [5], in experiment [6], in experiment [7] and in experiment [8] was inactive.

As for `O=C(NC1CCN(c2ccnc3ccccc23)C1)c1ccc(OC(F)(F)F)cc1` (stereo not given), the growth inhibition in experiment [1] was 68% (active); in experiment [4], 89% (active). Moreover, the inhibition in experiment [2] is 35%; in experiment [3], -4%. Besides, the outcome in experiment [5], in experiment [6], in experiment [7] and in experiment [8] was inactive.

On to `CC(=O)N1N=C(c2ccccc2)Sc2c1nc(-c1ccc(Cl)cc1)n2C(C)=O`, for which the values for the growth inhibition in experiment [1] and in experiment [4] were 18% and 94% (active), respectively. Also, the figures for the inhibition in experiment [2] and in experiment [3] were -1% and 0%, respectively. Further, the result in experiment [5], in experiment [6], in experiment [7] and in experiment [8] was inactive.

Turning to `Cc1ccc2c(=O)cc(CCc3cccc(F)c3F)n(CC(=O)N(Cc3ccc(-c4ccc(C(F)(F)F)cc4)cc3)C3CCN(C)CC3)c2n1`, the growth inhibition in experiment [1] was 76% (active); in experiment [4], 86% (active). The inhibition in experiment [2] is 49%; in experiment [3], 0%. Also, the outcome in experiment [5], in experiment [6], in experiment [7] and in experiment [8] was inactive.

Turning to `C=CCOC(=O)N1CCC(CNCc2ccc(-c3cccc(-c4nc5c(C)cccc5[nH]4)c3)cc2)C1` (stereo not given), the growth inhibition in experiment [1] is 99% (active); in experiment [4] it was 102% (active). Besides, the inhibition in experiment [2] was 25%; in experiment [3], -5%. In addition, the outcome in experiment [5], in experiment [6], in experiment [7] and in experiment [8] was inactive.

With `Cn1ccnc1CNC(=O)c1ccc(-c2ccc(-c3nc4ccc(C(F)(F)F)cc4[nH]3)s2)cc1`, the growth inhibition was 43% in experiment [1] and 101% (active) in experiment [4]. In addition, the results for the inhibition in experiment [2] and in experiment [3] were 40% and 3%, respectively. Moreover, the result in experiment [5], in experiment [6], in experiment [7] and in experiment [8] was inactive.

In the case of `CC(C)CN(c1nc(C(=O)NNC(=O)[C@H](CC2CC2)NC(=O)c2cc3cc(OCCN(C)C)ccc3o2)cs1)C1CC1`, the growth inhibition was 97% (active) in experiment [1] and 87% (active) in experiment [4]. The results for the inhibition in experiment [2] and in experiment [3] were -5% and -4%, respectively. Besides, the result in experiment [5], in experiment [6], in experiment [7] and in experiment [8] was inactive.

Consider `O=C(Nc1cccc([N+](=O)[O-])c1)Nc1cccc(C(F)(F)F)c1`, for which the growth inhibition is 81% (active) in experiment [1] and 92% (active) in experiment [4]. Besides, the inhibition is 0% in experiment [2] and -8% in experiment [3]. For the same molecule, the outcome in experiment [5], in experiment [6], in experiment [7] and in experiment [8] was inactive.

For `NC(=NCCc1ccc(Cl)c(Cl)c1)c1ccc2ccccc2c1`, the results for the growth inhibition in experiment [1] and in experiment [4] were 29% and 100% (active), respectively. Also, the inhibition in experiment [2] was 60% (active); in experiment [3] it was -3%. The result in experiment [5], in experiment [6], in experiment [7] and in experiment [8] was inactive.

Regarding `CCCNCc1ccc(-c2ccc(CN(CCOC)C(=O)c3ccccc3)cc2)nc1`, the growth inhibition in experiment [1] is 25%; in experiment [4], 94% (active). The inhibition in experiment [2] is 16%; in experiment [3] it was -7%. The result in experiment [5], in experiment [6], in experiment [7] and in experiment [8] was inactive.

On to `NS(=O)(=O)c1cccc(Br)c1`, for which the growth inhibition in experiment [1] is -5%; in experiment [4], 98% (active). Also, the inhibition in experiment [2] and in experiment [3] was 0% throughout. The result in experiment [5], in experiment [6], in experiment [7] and in experiment [8] was inactive.

On to `COc1ccc(C(=O)CCC(=O)N(Cc2ccc(-c3ccc(CNCCc4ccc(S(C)(=O)=O)cc4)cn3)cc2)Cc2ccc3c(c2)OCO3)cc1F`, for which the growth inhibition in experiment [1] was 41%; in experiment [4], 95% (active). In addition, the results for the inhibition in experiment [2] and in experiment [3] were 13% and 3%, respectively. Further, the result in experiment [5], in experiment [6], in experiment [7] and in experiment [8] was inactive.

In the case of `c1ccc(Oc2ccc(Nc3ccnc4ccc(-c5ccccn5)cc34)cc2)cc1`, the growth inhibition in experiment [1] was 10%; in experiment [4], 80% (active). In addition, the inhibition in experiment [2] was 4%; in experiment [3], -5%. The result in experiment [5], in experiment [6], in experiment [7] and in experiment [8] was inactive.

These data come from PubChem BioAssay.
